Holding throughout (assay): DAPPL (digital affinity profiling via proximity ligation, sequencing); 10 mM Tris-HCl pH 7.5, 50 mM NaCl, 1 mM DTT, 4% glycerol, room temperature, 30 min; GST-TFs on glutathione beads, 16-mer random dsDNA library, 0.1% formaldehyde crosslink after washing; high values mean tight binding
The target of one assay is T1, FEV (Homo sapiens, UniProt Q99581 1-238).
T1 sequence: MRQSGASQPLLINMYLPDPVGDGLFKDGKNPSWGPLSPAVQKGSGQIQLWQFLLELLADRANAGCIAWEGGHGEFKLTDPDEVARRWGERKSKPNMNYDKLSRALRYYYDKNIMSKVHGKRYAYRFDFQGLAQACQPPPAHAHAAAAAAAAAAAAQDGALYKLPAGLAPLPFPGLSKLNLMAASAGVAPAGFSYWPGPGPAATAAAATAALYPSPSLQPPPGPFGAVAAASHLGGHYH
The following applies: protein: recombinant; tags: N-terminal GST; dsDNA, one strand shown. The procedure, abridged: (§1)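 In yeast, human transcription factors were expressed with a GST fusion, then pulled down on glutathione beads and given DNA barcodes. Pooled with a tag-only sample, they were exposed to 200 nmole of a 16-mer random double-stranded DNA library (Tris/NaCl/DTT/glycerol buffer, room temperature, 30 min), washed, crosslinked with 0.1% formaldehyde, proximity-ligated using BsaI/T4 ligase for 1 h at 37 °C, PCR-amplified and read on an Illumina NextSeq500. Each hexamer's frequency of reads for a factor, divided by the matching frequency for the tag-only sample, gives the binding signal.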

The target of a further assay is ETV5 (Homo sapiens, UniProt P41161 1-510). The settings on record: protein: recombinant; tags: N-terminal GST; dsDNA, one strand shown. The essentials: as §1
Sequence of ETV5 (P41161 whole entry): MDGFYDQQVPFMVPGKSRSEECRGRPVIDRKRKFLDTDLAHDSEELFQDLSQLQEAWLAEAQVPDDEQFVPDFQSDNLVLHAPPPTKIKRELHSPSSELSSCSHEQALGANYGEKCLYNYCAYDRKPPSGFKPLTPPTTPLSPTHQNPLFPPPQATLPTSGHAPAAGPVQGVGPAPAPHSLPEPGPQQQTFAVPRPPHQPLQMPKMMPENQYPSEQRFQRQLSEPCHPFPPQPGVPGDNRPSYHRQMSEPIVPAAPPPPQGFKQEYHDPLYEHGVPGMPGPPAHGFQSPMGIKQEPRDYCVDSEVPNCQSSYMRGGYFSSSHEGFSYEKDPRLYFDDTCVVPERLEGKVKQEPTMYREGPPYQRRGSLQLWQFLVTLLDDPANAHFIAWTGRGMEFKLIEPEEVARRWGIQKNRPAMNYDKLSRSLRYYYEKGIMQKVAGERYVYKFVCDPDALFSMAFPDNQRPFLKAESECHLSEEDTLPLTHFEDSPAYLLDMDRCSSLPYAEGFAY
The target in the next assay is HSF1 (Homo sapiens, UniProt Q00613 1-529). The following applies: protein: recombinant; tags: N-terminal GST; chain copies: 3; dsDNA, one strand shown. The essentials:
as §1

In another assay the target is T2, SPIC (Homo sapiens, UniProt Q8N5J4 1-248).
T2 sequence: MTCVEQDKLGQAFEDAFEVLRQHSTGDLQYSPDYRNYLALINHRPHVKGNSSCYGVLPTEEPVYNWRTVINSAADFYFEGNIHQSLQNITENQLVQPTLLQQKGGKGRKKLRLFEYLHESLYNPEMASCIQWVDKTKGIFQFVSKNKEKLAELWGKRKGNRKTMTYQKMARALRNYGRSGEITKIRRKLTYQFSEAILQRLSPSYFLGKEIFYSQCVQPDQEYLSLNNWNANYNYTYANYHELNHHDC
The settings on record: protein: recombinant; tags: N-terminal GST; dsDNA, one strand shown. The procedure, abridged:
as §1

In a further assay the target is ELF4 (Homo sapiens, UniProt Q99607 1-663). The following applies: protein: recombinant; tags: N-terminal GST; dsDNA, one strand shown. The essentials: as §1
Sequence of ELF4 (Q99607 whole entry): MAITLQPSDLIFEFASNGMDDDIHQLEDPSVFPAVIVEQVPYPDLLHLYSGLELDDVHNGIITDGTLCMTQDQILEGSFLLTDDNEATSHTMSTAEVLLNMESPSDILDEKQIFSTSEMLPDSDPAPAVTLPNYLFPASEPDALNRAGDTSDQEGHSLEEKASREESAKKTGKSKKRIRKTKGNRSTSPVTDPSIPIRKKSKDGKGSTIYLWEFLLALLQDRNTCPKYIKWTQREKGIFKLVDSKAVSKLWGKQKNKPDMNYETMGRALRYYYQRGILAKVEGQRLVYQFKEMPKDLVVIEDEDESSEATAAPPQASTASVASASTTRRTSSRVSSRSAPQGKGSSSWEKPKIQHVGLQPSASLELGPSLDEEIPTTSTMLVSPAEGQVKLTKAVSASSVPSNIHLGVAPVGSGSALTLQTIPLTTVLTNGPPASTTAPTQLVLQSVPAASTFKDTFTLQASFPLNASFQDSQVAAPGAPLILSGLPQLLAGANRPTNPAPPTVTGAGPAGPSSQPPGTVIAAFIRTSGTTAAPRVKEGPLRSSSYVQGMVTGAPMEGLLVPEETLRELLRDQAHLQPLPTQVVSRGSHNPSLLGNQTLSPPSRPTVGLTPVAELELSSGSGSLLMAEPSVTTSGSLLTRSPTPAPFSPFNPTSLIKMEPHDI
The target of another assay is T3, ELK4 (Homo sapiens, UniProt P28324-2 1-405).
T3 sequence: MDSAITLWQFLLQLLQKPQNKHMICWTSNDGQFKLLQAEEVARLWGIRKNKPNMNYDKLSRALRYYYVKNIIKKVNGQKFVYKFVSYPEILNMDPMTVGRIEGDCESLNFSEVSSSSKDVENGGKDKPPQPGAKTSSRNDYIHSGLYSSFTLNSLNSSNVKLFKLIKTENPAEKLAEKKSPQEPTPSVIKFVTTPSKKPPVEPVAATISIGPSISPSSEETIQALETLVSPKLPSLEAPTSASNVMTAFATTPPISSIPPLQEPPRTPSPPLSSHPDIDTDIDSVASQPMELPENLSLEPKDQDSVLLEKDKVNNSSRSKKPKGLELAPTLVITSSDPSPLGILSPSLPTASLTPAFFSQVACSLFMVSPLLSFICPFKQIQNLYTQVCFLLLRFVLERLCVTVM
The following applies: protein: recombinant; tags: N-terminal GST; dsDNA, one strand shown. The procedure, abridged:
as §1

The next assay has as its target T4, ETV2 (Homo sapiens, UniProt O00321 1-342).
T4 sequence: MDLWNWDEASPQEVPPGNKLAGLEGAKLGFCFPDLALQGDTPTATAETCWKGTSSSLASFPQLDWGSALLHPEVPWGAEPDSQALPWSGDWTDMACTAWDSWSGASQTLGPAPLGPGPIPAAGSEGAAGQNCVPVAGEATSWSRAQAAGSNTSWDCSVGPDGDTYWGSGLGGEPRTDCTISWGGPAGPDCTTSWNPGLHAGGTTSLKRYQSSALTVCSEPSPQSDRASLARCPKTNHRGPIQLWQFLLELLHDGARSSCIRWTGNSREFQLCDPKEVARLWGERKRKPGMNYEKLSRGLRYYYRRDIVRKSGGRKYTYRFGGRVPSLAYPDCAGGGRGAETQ
The following applies: protein: recombinant; tags: N-terminal GST; dsDNA, one strand shown. The procedure, abridged:
as §1

Another assay has as its target T5, ELF3 (Homo sapiens, UniProt P78545 1-371).
T5 sequence: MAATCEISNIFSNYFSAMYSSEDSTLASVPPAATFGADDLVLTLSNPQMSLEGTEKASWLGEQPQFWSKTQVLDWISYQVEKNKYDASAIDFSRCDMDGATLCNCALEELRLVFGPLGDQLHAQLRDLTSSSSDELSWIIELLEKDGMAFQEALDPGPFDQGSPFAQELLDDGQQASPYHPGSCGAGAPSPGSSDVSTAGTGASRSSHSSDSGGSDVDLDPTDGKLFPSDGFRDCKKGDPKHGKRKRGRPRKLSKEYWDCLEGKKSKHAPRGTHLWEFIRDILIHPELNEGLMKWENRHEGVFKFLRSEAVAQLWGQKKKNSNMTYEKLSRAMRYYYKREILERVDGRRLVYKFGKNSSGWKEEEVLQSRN
The settings on record: protein: recombinant; tags: N-terminal GST; dsDNA, one strand shown. The procedure, abridged: as §1

A further assay deals with CRX (Homo sapiens, UniProt O43186 1-299). The following applies: protein: recombinant; tags: N-terminal GST; dsDNA, one strand shown. The procedure, abridged:
as §1

The target in another assay is ETV1 (Homo sapiens, UniProt P50549 1-477). The following applies: protein: recombinant; tags: N-terminal GST; dsDNA, one strand shown. The procedure, abridged:
as §1

Sequence of HSF1 (Q00613 whole entry): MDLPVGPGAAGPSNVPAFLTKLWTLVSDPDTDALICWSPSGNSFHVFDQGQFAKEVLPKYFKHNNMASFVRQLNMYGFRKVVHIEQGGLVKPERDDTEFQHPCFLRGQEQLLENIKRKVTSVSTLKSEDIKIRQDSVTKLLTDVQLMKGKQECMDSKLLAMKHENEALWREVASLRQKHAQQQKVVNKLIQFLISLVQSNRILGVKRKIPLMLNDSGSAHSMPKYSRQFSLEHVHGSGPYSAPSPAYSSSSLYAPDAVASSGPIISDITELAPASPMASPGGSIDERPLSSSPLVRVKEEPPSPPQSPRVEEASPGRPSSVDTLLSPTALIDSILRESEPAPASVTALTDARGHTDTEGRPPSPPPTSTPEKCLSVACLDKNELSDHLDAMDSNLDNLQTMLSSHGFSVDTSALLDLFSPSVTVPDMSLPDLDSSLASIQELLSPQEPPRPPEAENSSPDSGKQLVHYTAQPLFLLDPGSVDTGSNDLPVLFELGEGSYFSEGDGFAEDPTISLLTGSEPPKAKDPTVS
Sequence of CRX (O43186 whole entry): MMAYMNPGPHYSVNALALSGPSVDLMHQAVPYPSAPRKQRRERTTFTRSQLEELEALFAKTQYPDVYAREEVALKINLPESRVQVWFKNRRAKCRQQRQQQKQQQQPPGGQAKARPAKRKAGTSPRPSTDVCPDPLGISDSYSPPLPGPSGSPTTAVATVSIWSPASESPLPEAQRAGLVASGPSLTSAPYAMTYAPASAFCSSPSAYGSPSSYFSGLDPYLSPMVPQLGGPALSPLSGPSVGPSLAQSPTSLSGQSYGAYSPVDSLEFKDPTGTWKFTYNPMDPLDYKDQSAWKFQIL
Sequence of ETV1 (P50549 whole entry): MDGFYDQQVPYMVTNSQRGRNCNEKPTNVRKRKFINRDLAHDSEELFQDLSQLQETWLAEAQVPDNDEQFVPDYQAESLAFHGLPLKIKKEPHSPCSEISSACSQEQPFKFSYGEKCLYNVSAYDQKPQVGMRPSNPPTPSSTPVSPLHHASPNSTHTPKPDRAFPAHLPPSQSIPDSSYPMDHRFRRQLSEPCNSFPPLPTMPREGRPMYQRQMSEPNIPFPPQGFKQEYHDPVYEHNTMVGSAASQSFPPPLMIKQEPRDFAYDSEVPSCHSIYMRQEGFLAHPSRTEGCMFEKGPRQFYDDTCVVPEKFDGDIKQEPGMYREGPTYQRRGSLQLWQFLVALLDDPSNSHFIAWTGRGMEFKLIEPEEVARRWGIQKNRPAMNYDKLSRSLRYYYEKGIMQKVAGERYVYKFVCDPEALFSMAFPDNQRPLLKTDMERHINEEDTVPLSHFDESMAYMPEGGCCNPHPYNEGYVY

With ATAATT, the binding signal is 1.25 fold enrichment (6-mer frequency, TF over GST control) with FEV; 1.37 fold enrichment (6-mer frequency, TF over GST control) with ETV5; 1.76 fold enrichment (6-mer frequency, TF over GST control) with HSF1; 1.41 fold enrichment (6-mer frequency, TF over GST control) in the assay with SPIC; 1.25 fold enrichment (6-mer frequency, TF over GST control) with ELF4; 1.33 fold enrichment (6-mer frequency, TF over GST control) with ELK4. Further, the binding signal in the assay with ETV2 is 1.5 fold enrichment (6-mer frequency, TF over GST control); with ELF3 it was 1.34 fold enrichment (6-mer frequency, TF over GST control); with CRX, 2.16 fold enrichment (6-mer frequency, TF over GST control); in the assay with ETV1, 1.34 fold enrichment (6-mer frequency, TF over GST control).

The values are drawn from article PMC7862700, “An all-to-all approach to the identification of sequence-specific readers for epigenetic DNA modifications on cytosine”.
